Assay results reported in PubChem BioAssay (Tox21).
Results filed as inconclusive are left out. Where a call stands in place of a potency, no number is given. Calls of active or inactive are those of the source. Calls follow the shape of the dose curve; as a rule, active = well fitted activation curve with a large enough effect in the repeat runs; inconclusive = weak or mixed curves, or effect the other way; inactive = no such curve, though single readings can be large or run the other way.

Test: qHTS assay to identify small molecule agonists of the estrogen related receptor signaling pathway with the pleiotropic PPARgamma coactivator (PGC) from Tox21 10K library (AID 1224842); also: nearly all actives have a fitted effect of over 15% in size
Details: PGC/ERR reporter cell line, luciferase ONE-Glo, 18 h; series mostly up to 92.4 µM
Source text: National Center for Advancing Translational Sciences [NCATS] NIH Chemical Genomics Center [NCGC] U.S. Environmental Protection Agency [EPA] National Institutes of Environmental Health Sciences [NIEHS] National Toxicology Program [NTP] Assay overview: Estrogen related receptors (ERRs), the first orphan nuclear receptors discovered, play an important role in the control of cellular energy metabolism. ERRs are required for high-energy production in response to the environmental challenges. The pleiotropic PPARgamma coactivator (PGC) is a major partner of ERR and a key regulator in energy homeostasis. Together they have been implicated in the etiology of metabolic disorders such as Type 2 diabetes and metabolic syndrome. ERR-alpha was also identified as an adverse marker for breast cancer progression; ERR-alpha-positive tumors have a poor prognosis. To screen and to identify environmental compounds that perturb the PGC/ERR signaling pathways could provide valuable information for potential therapeutic or preventive measures in the treatment of metabolic disease. For identifying PGC/ERR agonists, PGC/ERR cell line (provided by NTP) has been used to screen Tox21 10K library.
Assay Protocol Summary: The PGC/ERR cells were dispensed at 2,000 cells/5 ul/well in 1536-well white plates using a Multidrop dispenser. After the assay plates were incubated at a 37 C/5% CO2 incubator for 6 hours, 23 nL of compounds dissolved in DMSO, positive and negative controls or DMSO only was transferred to the assay plate by a pin tool. The plates were incubated at 37 C for 18 hours. 4 ul/well of One-Glo reagent was added into the assay plates using a Flying Reagent Dispenser. After 30-minute incubation at room temperature, the luminescence intensity in the plates was measured using a ViewLux plate reader.
Potency is read from the fitted curve at half-maximal effect.

Row | Structure (SMILES) | Potency | activation
1 | CCN(CC)c1cccc(C)c1 | inactive | 
2 | CC(C)CCOCCC(C)C | inactive | 
3 | CCCCCCOc1ccc(O)cc1 | 13.7 µM (active) | 
4 | CC(C(O)c1ccccc1)N(C)CCOC(c1ccccc1)c1ccccc1 (stereo not given) | inactive | 
5 | O=C(c1ccccc1)c1cc(Cl)ccc1O | inactive | 
6 | CC(C)(c1cc(Br)c(O)c(Br)c1)c1cc(Br)c(O)c(Br)c1 | inactive | 
7 | CCCCCCCC/C=C/CCCOC(C)=O | inactive | 
8 | Cc1c(C)n(Cc2ccccc2)c2ccc(C(=O)OCCN(C)C)cc12 | 29.8 µM (active) | 
9 | COc1nccnc1CC(C)C | inactive | 
10 | CCOCOCC | inactive | 
11 | NCCCCCCNCCCCCCN | inactive | 
12 | CC(C)N=C(N)/N=C(\N)Nc1ccc(Cl)cc1 | inactive | 
13 | CCN(CC)c1ccc(N)cc1 | inactive | 
14 | Cc1cc2c(C(C)C)c(O)c(O)c(C=O)c2c(O)c1-c1c(C)cc2c(C(C)C)c(O)c(O)c(C=O)c2c1O | inactive | 
15 | O=C(Nc1ccc(Cl)c(Cl)c1)c1cc(Cl)cc(Cl)c1O | inactive | 
16 | CCc1cccc(CC)c1N(COC)C(=O)CS(=O)(=O)O | inactive | 
17 | CCN1CCN(c2cc(-c3ccc(F)cc3)c3c(n2)CCCCCC3)CC1 |  | -0.232% [at 19 µM] (inactive)
18 | O=C1C=CC(=O)N1c1ccccc1 | inactive | 
19 | CCCCCCCCCCOCC(O)CN (stereo not given) | inactive | 
20 | NC(=O)c1nc(-c2cccc(-c3cc(F)ccc3OCC(F)(F)C(F)(F)F)c2)n[nH]1 | inactive | 

Row | Structure (SMILES) | Potency | activation
21 | CCCCCCCCCCCCN(CCO)CCO | inactive | 
22 | CC(=O)Oc1ccc(C2(c3ccc(OC(C)=O)cc3)C(=O)Nc3ccccc32)cc1 | inactive | 
23 | C/C=C/C(=O)C1=C(C)CCCC1(C)C | inactive | 
24 | NC(=O)c1ccccc1N | inactive | 
25 | Cc1oc(-c2ccccc2)nc1CCOc1ccc(C[C@H](Nc2ccccc2C(=O)c2ccccc2)C(=O)O)cc1 | inactive | 
26 | S=P(N1CC1)(N1CC1)N1CC1 | inactive | 
27 | CCN(CC)CCNc1ccc(CO)c2sc3ccccc3c(=O)c12 | inactive | 
28 | COc1cc(C(=O)NS(=O)(=O)c2ccccc2C)ccc1Cc1cn(C)c2ccc(NC(=O)OC3CCCC3)cc12 | inactive | 
29 | CCc1c(Br)c(Br)c(Br)c(Br)c1Br | inactive | 
30 | CC1(C)COCN1 | inactive | 
31 | CCCN(CCc1cccs1)[C@H]1CCc2c(O)cccc2C1 | inactive | 
32 | CC(C)(C)c1n[nH]c(=O)n(N)c1=O | inactive | 
33 | C1CC(COCC2CO2)CCC1COCC1CO1 (stereo not given) | inactive | 
34 | CC1=CP(=O)(c2ccccc2)CC1 (stereo not given) | inactive | 
35 | C[C@@H]1CC[C@H]2C(C)(C)[C@H]3C[C@@]12CC[C@@]3(C)O | inactive | 
36 | CCc1cccc(CC)c1NC(=O)C(=O)O | inactive | 
37 | CCCCCCCC(=O)OCC | inactive | 
38 | Cc1cncc(C)c1 | inactive | 
39 | CC(C)(c1cc(Br)c(OCCO)c(Br)c1)c1cc(Br)c(OCCO)c(Br)c1 | inactive | 
40 | CCCCCCCOC(=O)c1ccccc1C(=O)OCCCCCCC | inactive | 
